About 83,000 compounds went through this panel and 20% of them were active in at least one assay; those are over-represented in the sample as a whole.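 Plates (96-well) were seeded with cells, treated with compound at one concentration, and incubated for 48 hours before percent growth was determined.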 Values without a mark were called inactive. The source made the active and inactive calls. How the source made its calls: active means growth percent below 10; inactive means the rest.

Data on nine compounds can be found in PubChem BioAssay (NCI).

Some test systems named below: DU-145 prostate; K-562 leukemia; MDA-MB-231 breast; RXF 393 renal; SF-268 CNS; SF-295 CNS; UACC-257 melanoma; M14 melanoma; HCT-15 colon; HT29 colon; SNB-75 CNS; SNB-19 CNS; U251 CNS; PC-3 prostate; SK-MEL-5 melanoma; LOX IMVI melanoma; SK-MEL-28 melanoma; SF-539 CNS; UACC-62 melanoma.
Common to all, as to test: NCI-60 one-dose screen, 48 h (100 = growth as untreated, 0 = no growth, -100 = all killed)
What all share (settings): 10 µM

As to `CCN(CC)CCCC(C)Nc1c2ccc(Cl)cc2nc2ccc(OC)cc12` (stereo unspecified), the growth in the test on DU-145 prostate was 16.1%; with K-562 leukemia it was 0.665% (active); with MDA-MB-231 breast, 19.8%; in the test with RXF 393 renal, -16.1% (active); in the test on SF-268 CNS, 30.4%; in the test with SF-295 CNS, 26.8%. Also, the growth in the test on UACC-257 melanoma is -89.3% (active); in the test on M14 melanoma, -73.1% (active); with HCT-15 colon, 14.2%; in the test with HT29 colon, -30.3% (active); in the test with SNB-75 CNS it was 16.3%; in the test with SNB-19 CNS it was 35.4%. The growth in the test on U251 CNS is 11.4%; in the test with PC-3 prostate it was 35%; in the test on SK-MEL-5 melanoma it was -87.5% (active); in the test with LOX IMVI melanoma, -48.1% (active); in the test with SK-MEL-28 melanoma it was -57.6% (active).
Take `COc1cc(N)c2ncccc2c1SC`: the growth in the test on DU-145 prostate is 104%; in the test on K-562 leukemia, 122%; in the test with MDA-MB-231 breast it was 95.1%; in the test with RXF 393 renal, 121%; in the test with SF-268 CNS, 91.2%; in the test with SF-295 CNS it was 109%. Further, the growth in the test on SF-539 CNS was 114%; with UACC-257 melanoma it was 98.3%; in the test with M14 melanoma it was 104%; with HCT-15 colon, 112%; with SNB-75 CNS it was 91%; with SNB-19 CNS, 99%. In addition, the growth is 102% in the test on U251 CNS; 101% with PC-3 prostate; 107% in the test with SK-MEL-5 melanoma; 110% in the test on UACC-62 melanoma; 93.1% in the test with LOX IMVI melanoma; 106% in the test on SK-MEL-28 melanoma.
In the case of `O=c1c(Br)ccc(Br)cc1Br`, the growth in the test with DU-145 prostate was -72.3% (active); in the test on K-562 leukemia it was -11.6% (active); with MDA-MB-231 breast, -3.63% (active); in the test with RXF 393 renal, -89.5% (active); in the test with SF-268 CNS it was 14.3%; in the test on SF-295 CNS, 46.7%. In addition, the growth with SF-539 CNS was 15%; with M14 melanoma, -70.2% (active); in the test with HCT-15 colon, -32.8% (active); with HT29 colon, -41.6% (active); in the test on SNB-19 CNS it was 86.6%; in the test on SK-MEL-5 melanoma it was 32.4%. The growth in the test with UACC-62 melanoma was -5.1% (active); in the test with LOX IMVI melanoma, -76.9% (active); with SK-MEL-28 melanoma, -53.4% (active).
Regarding `O=C1CC(=O)N(C(=O)c2nn(-c3ccc(Cl)cc3)cc2O)N1`, the growth in the test with DU-145 prostate was 46.9%; in the test with K-562 leukemia, 5.55% (active); in the test with MDA-MB-231 breast it was 62.3%; in the test with RXF 393 renal it was 53.3%; in the test on SF-268 CNS it was 43.3%; in the test on SF-295 CNS, -7.1% (active). Also, the growth was 39.7% in the test on SF-539 CNS; 66.1% in the test on UACC-257 melanoma; 47.5% with M14 melanoma; 36.9% in the test on HCT-15 colon; 27.9% with HT29 colon; 40.9% with SNB-75 CNS. Moreover, the growth in the test with SNB-19 CNS was 48%; with U251 CNS, 39.5%; in the test with SK-MEL-5 melanoma it was 47%; in the test with UACC-62 melanoma, 36.1%; with LOX IMVI melanoma it was 36.8%; in the test on SK-MEL-28 melanoma, 136%.
Turning to `Cc1ccc(C(=O)/C=C/c2ccccc2)s1`, the growth with DU-145 prostate was 92%; in the test on K-562 leukemia it was 108%; in the test with MDA-MB-231 breast, 112%; in the test with RXF 393 renal, 94.3%; in the test with SF-268 CNS, 99%; in the test with SF-295 CNS, 92.6%. Further, the growth with SF-539 CNS is 132%; with UACC-257 melanoma it was 121%; with M14 melanoma, 86.9%; with HCT-15 colon, 107%; in the test with HT29 colon, 107%; in the test on SNB-75 CNS, 106%. For the same compound, the growth in the test on SNB-19 CNS is 99.1%; in the test with U251 CNS it was 95.8%; in the test on SK-MEL-5 melanoma it was 99.9%; in the test with LOX IMVI melanoma, 79.1%; in the test on SK-MEL-28 melanoma, 114%.
Turning to `COc1ccc(/C=c2\sc3n(c2=O)C(c2cc(OC)c(OC)c(OC)c2)C=C(c2ccc(OC)c(OC)c2)N=3)cc1OC` (stereo unspecified), the growth with DU-145 prostate was 112%; in the test with K-562 leukemia, 89.9%; with MDA-MB-231 breast, 85.5%; in the test on RXF 393 renal, 105%; in the test on SF-268 CNS it was 91.1%; with SF-295 CNS, 115%. Also, the growth in the test with UACC-257 melanoma is 88.9%; in the test with M14 melanoma, 100%; in the test on HCT-15 colon, 90.3%; in the test on SNB-75 CNS it was 76.2%; with SNB-19 CNS, 89.9%; in the test on U251 CNS it was 98.9%. Further, the growth in the test with PC-3 prostate was 86.6%; in the test on SK-MEL-5 melanoma, 83.4%; with UACC-62 melanoma, 85.6%; in the test with LOX IMVI melanoma, 93.8%; with SK-MEL-28 melanoma, 104%.
For the compound `COc1ccc(N(C)c2ncnc3occ(C)c23)cc1`, the growth was -40.2% (active) in the test on DU-145 prostate; 1.42% (active) with K-562 leukemia; -3.09% (active) in the test on MDA-MB-231 breast; 14.4% in the test on RXF 393 renal; 18% in the test on SF-268 CNS; -8.16% (active) in the test with SF-295 CNS. Further, the growth is -20.4% (active) in the test with SF-539 CNS; 66.8% in the test with UACC-257 melanoma; 0.316% (active) with M14 melanoma; 11.1% in the test with HCT-15 colon; 7.69% (active) in the test with HT29 colon; 44.8% in the test on SNB-75 CNS. In addition, the growth in the test with SNB-19 CNS is 27.2%; in the test with U251 CNS, 13.9%; with SK-MEL-5 melanoma it was -44.5% (active); in the test on UACC-62 melanoma, 22.9%; in the test with LOX IMVI melanoma, 17.7%; with SK-MEL-28 melanoma it was 134%.
With `Cc1ccc(C(SCC(N)C(=O)O)(c2ccc(C)cc2)c2ccc(C)cc2)cc1` (stereo unspecified), the growth was -39% (active) in the test with DU-145 prostate; 0.419% (active) in the test on K-562 leukemia; 1.37% (active) in the test on MDA-MB-231 breast; 17.6% with SF-268 CNS; -13.8% (active) in the test on SF-295 CNS; -29.7% (active) with SF-539 CNS. In addition, the growth with UACC-257 melanoma is -18.5% (active); in the test on M14 melanoma, -74.5% (active); in the test on HCT-15 colon, 30.1%; in the test on HT29 colon, 14.1%; in the test on SNB-75 CNS, -6.9% (active); in the test with SNB-19 CNS, 30.4%. Besides, the growth is 25.4% in the test on U251 CNS; 11.2% with PC-3 prostate; 16.5% in the test on SK-MEL-5 melanoma; 30.7% with UACC-62 melanoma; 40.6% in the test on LOX IMVI melanoma; 56.6% with SK-MEL-28 melanoma.
On to `COc1ccc(C2CC(c3cc(OC)c(OC)c(OC)c3)=NN2)cc1` (stereo unspecified), for which the growth in the test with DU-145 prostate is 91.5%; with K-562 leukemia, 11.2%; in the test on MDA-MB-231 breast, 86.8%; in the test with RXF 393 renal, 92.5%; with SF-268 CNS, 74.2%; in the test with SF-295 CNS it was 48.1%. Besides, the growth is 78.7% with SF-539 CNS; 120% in the test on UACC-257 melanoma; 92.6% in the test with M14 melanoma; 36.2% in the test with HCT-15 colon; 29.9% with HT29 colon; 68.5% with SNB-75 CNS. The growth in the test with SNB-19 CNS was 68.3%; in the test on U251 CNS, 26.2%; in the test with SK-MEL-5 melanoma it was 81.4%; with UACC-62 melanoma, 67%; with LOX IMVI melanoma it was 43.9%; in the test on SK-MEL-28 melanoma it was 113%.
